H9c2 TAG inh: inhibitors of triacylglycerol accumulation; actives 0.66% (n = 230,000); AID 651582; H9c2 cells, Nile Red lipid (TAG) fluorescence; cells loaded with 200 µM oleic acid; inhibition, % at 12.5 µM;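 active means pattern-corrected inhibition of lipid staining of at least 50% with the nuclear-stain viability signal not falling by more than 50%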;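 further: 0% = DMSO wells and 100% = triacsin C control wells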
APOBEC3A inh: inhibitors of human APOBEC3A DNA deaminase. recombinant A3A, FAM/TAMRA ssDNA deamination fluorescence. P31941. inhibition, % at 20 µM. actives 0.41% (n = 330,000);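 active means at least 40% inhibition at 20 µM here, with at most 30% in a related deaminase screen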;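 further: plate controls were A3A with DMSO for no effect and wells lacking A3A enzyme for full effect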
Target sequence (P31941 whole entry, looked up): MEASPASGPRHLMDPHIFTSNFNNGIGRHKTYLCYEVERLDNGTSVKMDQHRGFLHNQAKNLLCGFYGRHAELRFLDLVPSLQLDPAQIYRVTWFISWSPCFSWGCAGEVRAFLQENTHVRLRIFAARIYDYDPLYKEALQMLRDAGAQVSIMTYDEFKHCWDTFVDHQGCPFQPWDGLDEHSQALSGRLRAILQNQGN
PfGluPho inh: PfG6PD (Plasmodium falciparum) enzyme inhibition; PfGluPho enzyme, NADPH resazurin-diaphorase fluorescence; inhibition, % at 20 µM; actives 0.78% (n = 350,000); AID 504690;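 active means inhibition reaching at least a set limit at 20 µM in the primary screen, cut at about 59% in these data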;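 further: 0% = DMSO wells with substrate and 100% = DMSO wells lacking glucose-6-phosphate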
H9c2 protect: myocardial damage modulation in H9c2 cells; H9c2 cardiomyocytes, H2O2 injury protection, ATPLite, 2 h; actives 0.63% (n = 360,000); protection from H2O2 cell death, % at 20 µM;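 active means compounds giving at least 50% protection of heart cells from peroxide-induced death in the single-dose screen, raw or plate-pattern-corrected value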;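 further: 0% = DMSO wells with peroxide and 100% = DMSO wells without peroxide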
A3G deaminase: blocks human APOBEC3G single-stranded DNA deamination; recombinant A3G, ssDNA deamination FAM/TAMRA fluorescence; actives 0.28% (n = 330,000); inhibition, % at 20 µM; Q9HC16; AID 493012;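 active means inhibition of at least 40% at 20 µM, with no more than 30% in the related APOBEC3A deaminase screen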;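 further: plate controls were DMSO wells with A3G for no effect and wells lacking A3G enzyme for full effect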
Target sequence (Q9HC16 whole entry, looked up): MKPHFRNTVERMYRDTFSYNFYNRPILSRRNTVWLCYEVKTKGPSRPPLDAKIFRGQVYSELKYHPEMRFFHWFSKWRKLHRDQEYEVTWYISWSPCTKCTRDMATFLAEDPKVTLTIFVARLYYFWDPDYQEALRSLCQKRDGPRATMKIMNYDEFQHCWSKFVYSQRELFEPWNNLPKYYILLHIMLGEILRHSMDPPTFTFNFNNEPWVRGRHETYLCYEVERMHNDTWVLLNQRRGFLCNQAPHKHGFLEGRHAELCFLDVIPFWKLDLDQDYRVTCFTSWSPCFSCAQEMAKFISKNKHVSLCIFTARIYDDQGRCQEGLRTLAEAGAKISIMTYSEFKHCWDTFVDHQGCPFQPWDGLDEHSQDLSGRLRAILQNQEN
NadD block: blocks S. aureus nicotinate mononucleotide adenylyltransferase; purified NadD enzyme, colorimetric absorbance read-out; actives 0.78% (n = 360,000); inhibition, % at 20 µM; in the data active means inhibition above about 26%
NadD conf: confirmation of Staphylococcus aureus NadD inhibitors. shares compounds with NadD block. purified S. aureus NadD, colorimetric enzyme assay. inhibition, % at 20 µM. actives 13% (n = 2,000); in the data active means inhibition mostly above about 42%, no sharp cut-off; inactive means mostly below about 42%
Numbers without * were called inactive; · = not tested or not shown. Rows were chosen to be rich in hits. Some 2.9% of all compounds tested hit in one or more screens of this group.

SMILES | H9c2 TAG inh | APOBEC3A inh | PfGluPho inh | H9c2 protect | A3G deaminase | NadD block | NadD conf
Cc1ccc(C2CC(=O)N3CN(c4ccc(Br)cc4)CSC3=C2C#N)o1 (stereo not drawn) | -3.6 | 63.0 | 54.5 | 3.2 | 71.8 | 42.8* | -3.8
CN(CCC#N)C(=O)COC(=O)c1c2c(nc3ccccc13)/C(=C/c1ccco1)CC2 | · | · | 33.2 | 42.2 | · | 49.7* | 57.8*
CCOC(=O)CN1NC2(CCCCC2)NC1=S | 9.6 | -1.7 | 20.8 | 8.4 | 14.3 | -3.1 | ·
COc1ccccc1-c1cc(C(=O)N/N=C/C=C/c2ccccc2[N+](=O)[O-])c2ccccc2n1 | 3.0 | -1.7 | -11.1 | 53.9* | -6.1 | 38.2* | 29.7
CCOC(=O)c1c(NC(=O)Cn2nc(C(=O)O)c3ccccc3c2=O)sc2c1CCC(C)C2 (stereo not drawn) | 16.0 | -5.2 | -0.3 | 16.2 | -2.7 | 33.2* | 12.1
Cc1ccc(NC(=O)CCc2nnc3ccc(NCc4ccco4)nn23)cc1 | · | -2.3 | 9.3 | -4.4 | -0.9 | 3.1 | ·
O=C(N/N=C/c1c[nH]c2ccccc12)c1cc(-c2ccc(-c3ccccc3)cc2)n[nH]1 | 45.2 | -0.9 | -9.8 | 2.7 | -3.4 | 49.5* | 46.9*
Cc1cc2nc(-c3ccco3)c(Cc3cccc(Cl)c3)n2c(C)c1Br | · | · | · | · | · | 60.8* | 21.4
COc1ccc(CCNC(=O)CN(c2ccc(OC)c(OC)c2)S(=O)(=O)c2ccccc2)cc1OC | · | -1.7 | -12.8 | 7.4 | -8.5 | -2.5 | ·
COC(=O)c1ccc(NC(=O)CN2CCN(CCO)CC2)cc1 | · | 4.2 | 3.5 | 1.6 | 0.9 | 0.9 | ·
CCOc1ccccc1C(=O)NCC(=O)N(C)Cc1cccnc1 | · | -1.1 | -7.6 | 4.2 | -3.2 | -2.8 | ·
COc1ccc(-c2csc(NC(=O)c3cc(-c4cccs4)nc4ccccc34)n2)c(OC)c1 | · | -2.7 | 4.5 | -1.5 | -1.2 | 34.5* | 10.4
c1ccc(NC2=Nc3cccc4cccc2c34)cc1 | -2.3 | 2.1 | 47.5 | -8.5 | 0.2 | -4.3 | ·
Cc1ccc2sc(NNC(=O)c3cc(=O)c4ccccc4o3)nc2c1C | -13.6 | -0.5 | 4.5 | 56.1* | -9.9 | 64.4* | 70.2*
Cc1ccc(Cc2cnc(NC(=O)/C(C#N)=C/c3ccc(-c4ccc([N+](=O)[O-])cc4)o3)s2)cc1 | 4.7 | -1.1 | -10.6 | 5.8 | -4.9 | 47.7* | 4.1
O=C(CSc1ccccc1Cl)N1CCOCC1 | · | -2.5 | -0.2 | 2.2 | -4.6 | -2.5 | ·
COc1ccc(C2=Cc3ccc(OC(C)=O)cc3OC2)cc1 | 4.3 | · | 7.8 | -9.0 | · | -2.4 | ·
CCOC(=O)c1sc2nc3c(SCC(=O)O)cc(C(=O)c4cc(F)ccc4O)cn3c(=O)c2c1C | · | · | -19.4 | -8.2 | · | 33.3* | 34.0
COc1ccc(CCC(=O)Nc2cc(Cl)ccc2OC)cc1 | · | 1.0 | -12.5 | -2.8 | -3.1 | 2.3 | ·
COc1ccc(C(=O)/C=C/Nc2ccc(S(=O)(=O)Nc3cc(OC)nc(OC)n3)cc2)c(OC)c1 | · | -6.4 | -17.4 | 0.7 | -5.4 | 31.7* | 43.2
CSc1ccc(NC(=O)c2cccnc2)cc1C#N | 0.5 | 2.4 | 14.8 | -4.6 | -1.0 | 3.4 | ·
S=c1[nH]nc(-c2cc(-c3ccccc3)n[nH]2)n1/N=C/c1ccc(Cl)c(Cl)c1 | 19.5 | -1.8 | 22.1 | -8.6 | 12.9 | 30.5* | 9.3
CC(=O)Oc1ccc(C(=O)[C@H]2[C@H]3C(=O)N(c4cccc5ccccc45)C(=O)[C@H]3[C@@H]3C=CC=NN32)cc1 | · | 0.3 | 1.0 | 1.4 | -3.5 | 45.4* | 24.5
O=C/C(=C\Nc1ccc(Cl)cn1)c1nc2cc(Cl)ccc2o1 | -8.2 | -2.9 | 0.5 | -11.9 | -8.5 | 37.7* | 7.8
CC(NC(=O)c1ccc(C(=O)c2ccccc2)cc1)c1ccc(S(N)(=O)=O)cc1 (stereo not drawn) | 14.1 | 0.3 | 8.4 | -1.7 | -7.2 | -3.4 | ·
SMILES | H9c2 TAG inh | APOBEC3A inh | PfGluPho inh | H9c2 protect | A3G deaminase | NadD block | NadD conf
O=C(N/N=C/c1ccccn1)c1[nH]c2ccc([N+](=O)[O-])cc2c1-c1ccccc1 | 8.2 | -0.6 | -7.4 | 84.1* | -3.6 | 66.6* | 37.8
N#CCCOC1(C#CCN2CCCC2)CCCCC1 | · | -0.9 | -4.3 | -3.7 | -2.2 | 7.1 | ·
Cc1csc(NC(=O)CSc2nnc(NC(=O)COc3ccc(Cl)cc3)s2)n1 | · | 2.9 | -7.2 | 2.4 | 4.5 | 35.1* | 13.3
COc1ccccc1N1CCN(C(=O)c2ccc3noc(-c4ccccc4)c3c2)CC1 | 1.7 | · | 3.0 | -4.1 | · | 18.1 | ·
C[C@@H](NC(=O)c1ncn(Cc2ccccc2)c1C(=O)N[C@H](C)c1ccccc1)c1ccccc1 | · | -4.8 | 28.4 | -1.8 | -10.4 | -5.7 | ·
CCOc1ccccc1NC(=O)CCS(=O)(=O)c1ccc(Br)cc1 | · | 88.2 | 19.6 | -1.2 | 69.6 | -10.6 | ·
COc1c2ccoc2cc2oc(C)cc(=O)c12 | · | 5.6 | 11.5 | -7.6 | 39.3 | -3.5 | ·
O=C(c1ccco1)N1CCCN(Cc2nc(Cc3ccccc3)no2)CC1 | 1.7 | 4.2 | 6.3 | 0.7 | -0.6 | 1.6 | ·
CCCCC(c1nnnn1C(C)C)N1CCN(C(=O)c2ccco2)CC1 (stereo not drawn) | · | -2.1 | 1.2 | -3.6 | -4.3 | -5.6 | ·
O=C(NCc1ccccc1)C(c1ccc(F)cc1)N(Cc1ccco1)C(=O)c1ccccn1 (stereo not drawn) | -3.2 | 3.5 | -6.2 | 26.5 | 1.9 | -3.5 | ·
COC(=O)c1ccc2c(=O)[nH]c(CN3c4ccccc4CC3C)nc2c1 (stereo not drawn) | 4.0 | -3.3 | 12.2 | 13.1 | -5.5 | 50.1* | 6.4
Oc1ccc(Nc2nc(-c3cccs3)cs2)cc1 | · | -5.5 | 1.3 | 5.5 | -4.5 | 33.3* | 61.7*
O=C(Nc1c[nH]c(=O)[nH]c1=O)c1cccc([N+](=O)[O-])c1 | -2.1 | -8.1 | -1.6 | 4.0 | -6.8 | -2.0 | ·
Cc1ccccc1-n1nc2c(c1NC(=O)c1c(-c3ccccc3Cl)noc1C)CSC2 | · | -2.3 | -7.9 | -2.0 | -7.2 | 63.2* | 34.4
Cc1noc(C)c1NC(=O)N(C)C[C@@H]1Oc2c(NC(=O)c3ccncc3)cccc2C(=O)N([C@H](C)CO)C[C@@H]1C | -22.5 | 5.9 | 46.4 | 0.8 | 6.2 | 36.5* | 57.4*
CC1=C(C(=O)Nc2ccccc2)C(c2ccc(C)o2)n2c(s/c(=C\c3ccco3)c2=O)=N1 (stereo not drawn) | 14.4 | 7.9 | 4.7 | 12.7 | 0.1 | 34.1* | 3.2
S=c1[nH]nc(-c2cc(-c3ccccc3)n[nH]2)n1/N=C/c1ccc(Cl)cc1 | 8.6 | -2.5 | 18.0 | 0.5 | 7.9 | 26.3* | 39.1
c1ccn2cc(-c3ccc4c(c3)OCO4)cc2c1 | 0.5 | 2.3 | 16.8 | -4.2 | -0.6 | 29.0* | 34.9
C#Cc1ccc([C@H]2C=C(C(=O)NCc3nc4ccccc4[nH]3)O[C@@H](OCc3ccc(CO)cc3)C2)cc1 | · | -6.0 | 14.2 | 2.2 | -7.2 | 33.0* | 46.5*
